Experimental data published in PubChem BioAssay AID1159580 (chemical genetic matrix, 2015).
Values joined by “and” are separate entries in the source; they are usually repeats but may differ in a detail not shown here. Equal entries are not always repeated. In all, about 5,500 compounds went through this assay and about 2,000 (36%) were called active. Another 18% or so got no clear call; they are omitted. Cut-off read from the data, not from the text of the source: active = normalized growth mostly below about 0.91 (no sharp cut-off); inconclusive = no clear call, values can overlap the other calls; inactive = mostly above about 0.92. Some of the results follow.

Test: chemical genetic growth profiling, strain panel (AID 1159580);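 note: tested at 20 µM; growth read once vehicle control cultures reached saturation at 30 °C; 1 = growth at the plate median or of vehicle wells; lower values mean less growth of the strain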
Details: S. cerevisiae deletion strains, growth OD

Measured: normalized growth

CCCCCCCCCCCCCCCC[n+]1ccccc1
active: locus YAL013W, strain DEP1, active compounds read low 0.0574 | locus YAL021C, strain ccr4, active compounds read low 0.0611 | locus YAL026C, strain drs2, active compounds read low 0.0581 | locus YAL030W, strain snc1, active compounds read low 0.0525 | locus YBL061C, strain skt5, active compounds read low 0.0581 | locus YBR009C, strain hhf1, active compounds read low 0.0558 | locus YBR021W, strain FUR4, active compounds read low 0.0963 | locus YBR023C, strain chs3, active compounds read low 0.0594 | locus YBR171W, strain sec66, active compounds read low 0.0739 | locus YBR229C, strain ROT2, active compounds read low 0.0303 | locus YBR231C, strain swc5, active compounds read low 0.0577 | locus YBR279W, strain paf1, active compounds read low 0.0555 | locus YCL011C, strain gbp2, active compounds read low 0.053 | locus YCL016C, strain dcc1, active compounds read low 0.0599 | locus YCL029C, strain bik1, active compounds read low 0.058 | locus YCL061C, strain MRC1, active compounds read low 0.0607 | locus YCL069W, strain vba3, active compounds read low 0.0581 | locus YCR088W, strain abp1, active compounds read low 0.0584 | locus YDL005C, strain med2, active compounds read low 0.0695 | locus YDL035C, strain GPR1, active compounds read low 0.0498 | locus YDL040C, strain nat1, active compounds read low 0.0541 | locus YDL074C, strain BRE1, active compounds read low 0.0827 | locus YDL101C, strain DUN1, active compounds read low 0.0526 | locus YDL134C, strain PPH21, active compounds read low 0.0538 | locus YDL185W, strain tfp1, active compounds read low 0.0538 | locus YDL192W, strain arf1, active compounds read low 0.0595 | locus YDR001C, strain nth1, active compounds read low 0.0571 | locus YDR069C, strain doa4, active compounds read low 0.0582 | locus YDR101C, strain arx1, active compounds read low 0.0554 | locus YDR137W, strain rgp1, active compounds read low 0.0947 | locus YDR150W, strain NUM1, active compounds read low 0.0551 | locus YDR159W, strain sac3, active compounds read low 0.0818 | locus YDR162C, strain NBP2, active compounds read low 0.047 | locus YDR195W, strain ref2 0.109 | locus YDR297W, strain sur2, active compounds read low 0.0517 | locus YDR318W, strain mcm21, active compounds read low 0.0596 | locus YDR334W, strain swr1, active compounds read low 0.061 | locus YDR335W, strain msn5, active compounds read low 0.0563 | locus YDR388W, active compounds read low 0.0552 | locus YDR392W, strain spt3, active compounds read low 0.068 | locus YDR502C, strain sam2, active compounds read low 0.0615 | locus YEL003W, strain gim4, active compounds read low 0.0501 | locus YEL037C, strain rad23, active compounds read low 0.0542 | locus YEL061C, strain CIN8 (second series), active compounds read low 0.0582 | locus YEL061C, strain CIN8, active compounds read low 0.0502 | locus YER015W, strain faa2, active compounds read low 0.0581 | locus YER016W, strain bim1, active compounds read low 0.0593 | locus YER110C, active compounds read low 0.0712 | locus YER111C, strain swi4, active compounds read low 0.0669 | locus YER155C, strain BEM2 (second series), active compounds read low 0.0821 | locus YER155C, strain BEM2, active compounds read low 0.0622 | locus YER167W, strain BCK2, active compounds read low 0.0514 | locus YFR010W, strain ubp6, active compounds read low 0.0662 | locus YGL078C, strain dbp3, active compounds read low 0.0557 | locus YGL086W, strain mad1, active compounds read low 0.0563 | locus YGL167C, strain pmr1, active compounds read low 0.0673 | locus YGL173C, strain kem1, active compounds read low 0.0629 | locus YGL227W, strain vid30, active compounds read low 0.062 | locus YGL240W, strain doc1, active compounds read low 0.0671 | locus YGL248W, strain PDE1, active compounds read low 0.0451 | locus YGL253W, strain hxk2, active compounds read low 0.0516 | locus YGR135W, strain pre9, active compounds read low 0.0612 | locus YGR252W, strain gcn5, active compounds read low 0.17 | locus YHR013C, strain ard1, active compounds read low 0.0961 | locus YHR027C, strain rpn1, active compounds read low 0.0594 | locus YHR030C, strain SLT2, active compounds read low 0.0512 and 0.0945 | locus YHR079C, strain IRE1 (second series), active compounds read low 0.0605 | locus YHR079C, strain IRE1, active compounds read low 0.11 | locus YHR094C, strain hxt1, active compounds read low 0.0564 | locus YHR129C, strain ARP1, active compounds read low 0.0537 | locus YHR142W, strain chs7, active compounds read low 0.0693 | locus YHR200W, strain rpn10, active compounds read low 0.0581 | locus YIL066C, strain RNR3, active compounds read low 0.0411 | locus YIL073C, strain SPO22, active compounds read low 0.106 | locus YIL125W, strain kgd1, active compounds read low 0.0545 | locus YIR030C, strain dcg1, active compounds read low 0.0571 | locus YJL092W, strain hpr5, active compounds read low 0.0574 | locus YJL095W, strain BCK1 (second series), active compounds read low 0.0528 | locus YJL095W, strain BCK1, active compounds read low 0.0624 and 0.0966 | locus YJL115W, strain asf1, active compounds read low 0.0684 | locus YJL129C, strain trk1, active compounds read low 0.0768 | locus YJL134W, strain LCB3, active compounds read low 0.047 | locus YJL154C, strain vps35, active compounds read low 0.057 | locus YJL164C, strain tpk1, active compounds read low 0.0549 | locus YJL166W, strain qcr8, active compounds read low 0.0563 | locus YJL168C, strain set2, active compounds read low 0.0564 | locus YJL187C, strain SWE1 (second series), active compounds read low 0.0398 | locus YJL187C, strain SWE1, active compounds read low 0.0529 | locus YJR043C, strain POL32, active compounds read low 0.0648 | locus YJR066W, strain TOR1, active compounds read low -0.000212 | locus YKL009W, strain mrt4, active compounds read low 0.0643 | locus YKL068W, active compounds read low 0.0564 | locus YKL085W, strain MDH1 (second series), active compounds read low 0.0485 | locus YKL085W, strain MDH1, active compounds read low 0.0485 | locus YKL160W, strain elf1, active compounds read low 0.058 | locus YKR001C, strain vps1, active compounds read low 0.0609 | locus YKR026C, strain gcn3, active compounds read low 0.058 | locus YKR091W, strain srl3, active compounds read low 0.0563 | locus YLL001W, strain dnm1, active compounds read low 0.0595 | locus YLL026W, active compounds read low 0.0533 | locus YLL041C, strain sdh2, active compounds read low 0.0527 | locus YLR027C, strain aat2, active compounds read low 0.0516 | locus YLR039C, strain RIC1, active compounds read low 0.101 | locus YLR058C, strain SHM2, active compounds read low 0.0432 | locus YLR102C, strain apc9, active compounds read low 0.058 | locus YLR113W, strain HOG1, active compounds read low 0.126 | locus YLR221C, strain rsa3, active compounds read low 0.0565 | locus YLR258W, strain gsy2, active compounds read low 0.0549 | locus YLR262C, strain YPT6 (second series), active compounds read low 0.0739 | locus YLR262C, strain YPT6, active compounds read low 0.0999 | locus YLR268W, strain sec22, active compounds read low 0.0648 | locus YLR320W, strain mms22, active compounds read low 0.0701 | locus YLR330W, strain CHS5, active compounds read low 0.0543 | locus YLR342W, strain FKS1 (second series), active compounds read low 0.0596 | locus YLR342W, strain FKS1, active compounds read low 0.0608 | locus YLR357W, strain rsc2, active compounds read low 0.119 | locus YLR370C, strain arc18, active compounds read low 0.0588 | locus YLR371W, strain rom2, active compounds read low 0.0606 | locus YLR384C, strain iki3, active compounds read low 0.0569 | locus YLR418C, strain cdc73, active compounds read low 0.0923 | locus YML016C, strain PPZ1, active compounds read low 0.0531 | locus YML032C, strain rad52, active compounds read low 0.0676 | locus YML120C, strain ndi1, active compounds read low 0.0532 | locus YML124C, strain tub3, active compounds read low 0.0589 | locus YMR058W, strain fet3, active compounds read low 0.0569 | locus YMR078C, strain ctf18, active compounds read low 0.0681 | locus YMR125W, strain sto1, active compounds read low 0.0655 | locus YMR129W, active compounds read low 0.0538 | locus YMR205C, strain PFK2, active compounds read low 0.0777 | locus YMR223W, strain ubp8, active compounds read low 0.061 | locus YMR231W, strain pep5, active compounds read low 0.0645 | locus YMR307W, strain GAS1, active compounds read low 0.134 | locus YNL067W, strain RPL9B, active compounds read low 0.0493 | locus YNL071W, strain lat1, active compounds read low 0.0582 | locus YNL153C, strain GIM3, active compounds read low 0.0537 | locus YNL183C, strain NPR1, active compounds read low -0.00168 | locus YNL209W, strain ssb2, active compounds read low 0.0552 | locus YNL233W, strain BNI4, active compounds read low 0.0562 | locus YNL248C, strain rpa49, active compounds read low 0.0711 | locus YNL250W, strain rad50, active compounds read low 0.0768 | locus YNL271C, strain bni1, active compounds read low 0.0589 | locus YNL298W, strain CLA4, active compounds read low 0.0577 | locus YNL307C, strain MCK1, active compounds read low 0.0655 | locus YNL322C, strain KRE1 (second series), active compounds read low 0.06 | locus YNL322C, strain KRE1, active compounds read low 0.048 | locus YNR049C, strain mso1, active compounds read low 0.0552 | locus YNR052C, strain pop2, active compounds read low 0.0583 | locus YOL147C, strain pex11, active compounds read low 0.0569 | locus YOR001W, strain rrp6, active compounds read low 0.0649 | locus YOR061W, strain CKA2, active compounds read low 0.0309 | locus YOR069W, strain VPS5, active compounds read low 0.0516 | locus YOR070C, strain gyp1, active compounds read low 0.0562 | locus YOR080W, strain dia2, active compounds read low 0.0607 | locus YOR083W, strain WHI5, active compounds read low 0.0593 | locus YOR106W, strain vam3, active compounds read low 0.0617 | locus YOR136W, strain idh2, active compounds read low 0.0704 | locus YOR144C, strain elg1, active compounds read low 0.0544 | locus YOR184W, strain ser1, active compounds read low 0.0674 | locus YOR231W, strain MKK1, active compounds read low 0.0972 | locus YOR265W, strain rbl2, active compounds read low 0.0533 | locus YOR270C, strain vph1, active compounds read low 0.0863 | locus YOR290C, strain snf2, active compounds read low 0.0573 | locus YOR316C, strain cot1, active compounds read low 0.0567 | locus YPL051W, strain arl3, active compounds read low 0.06 | locus YPL055C, strain LGE1, active compounds read low 0.0709 | locus YPL078C, strain atp4, active compounds read low 0.0604 | locus YPL106C, strain sse1, active compounds read low 0.0881 | locus YPL240C, strain hsp82, active compounds read low 0.0535 | locus YPL241C, strain CIN2, active compounds read low 0.0502 | locus YPL256C, strain CLN2, active compounds read low 0.113 | locus YPR119W, strain clb2, active compounds read low 0.0599 | locus YPR141C, strain kar3, active compounds read low 0.0617 | locus YPR163C, strain tif3, active compounds read low 0.0683 | locus YPR167C, strain met16, active compounds read low 0.06 | strain wtn01, active compounds read low 0.061
